From PubChem BioAssay (NCI)
This is part of a sample that, as a whole, favours compounds with a hit. Of some 79,000 tested, about 15% had one in any assay. Calls of active or inactive are those of the source. No stated cut-off is given here; in the data, active means growth inhibition above about 70%; inactive means the rest.

Legend:
[1] = NCI Yeast Anticancer Drug Screen. Data for the mlh1 rad18 strain (AID 175); conditions: S. cerevisiae mlh1 rad18 strain growth inhibition, stronger effect = higher value
Procedure, shortened: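 Genetically defined yeast (DNA repair-deficient) exposed to compounds; growth inhibition determined relative to vehicle.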

[2] = NCI Yeast Anticancer Drug Screen. Data for the rad18 strain (AID 177); conditions: S. cerevisiae rad18 mutant growth inhibition, stronger effect = higher value
Procedure, shortened: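 Vehicle-treated cultures served as the baseline for scoring compound-induced growth inhibition in DNA-repair-mutant yeast.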

[3] = NCI Yeast Anticancer Drug Screen. Data for the rad52 strain (AID 147);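 further: 0% = growth of vehicle-treated control cultures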; conditions: S. cerevisiae rad52 mutant growth inhibition, stronger effect = higher value
Procedure, shortened: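 The repair-mutant yeast strain was incubated with compounds, then growth was read and inhibition derived relative to vehicle.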

[4] = NCI Yeast Anticancer Drug Screen. Data for the rad50EPP+ strain (AID 151);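 further: 0% = growth of vehicle-treated control cultures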; conditions: S. cerevisiae rad50 mutant strain, stronger effect = higher value
Procedure, shortened: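 Vehicle-normalised growth inhibition; rad50EPP+ yeast strain, altered in DNA damage repair, compound-treated.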

[5] = NCI Yeast Anticancer Drug Screen. Data for the rad50 strain (AID 155);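 further: 0% = growth of vehicle-only cultures of the same strain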; conditions: S. cerevisiae rad50 strain growth inhibition, stronger effect = higher value
Procedure, shortened: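 Growth of the mutant yeast was measured after compound exposure and referenced to vehicle-treated cultures.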

[6] = NCI Yeast Anticancer Drug Screen. Data for the mec2-1 strain (AID 157); conditions: S. cerevisiae mec2-1 strain, stronger effect = higher value
Procedure, shortened: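 Mutant yeast (mec2-1) grown with compound; growth inhibition relative to vehicle control reported.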

[7] = NCI Yeast Anticancer Drug Screen. Data for the rad14 strain (AID 159);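 further: 0% = growth of vehicle-treated control cultures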; conditions: S. cerevisiae rad14 strain growth inhibition, stronger effect = higher value
Procedure, shortened: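 Here, inhibition of yeast growth was measured after compound exposure, using a strain with a genetic defect in DNA damage repair and vehicle-treated cultures as the reference.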

[8] = NCI Yeast Anticancer Drug Screen. Data for the sgs1 mgt1 strain (AID 161);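 further: 0% = growth of cultures given vehicle only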; conditions: S. cerevisiae sgs1 mgt1 strain, stronger effect = higher value
Procedure, shortened: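 Growth of a repair-deficient yeast mutant was monitored after compound treatment and expressed as inhibition relative to vehicle-treated cultures.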

[9] = NCI Yeast Anticancer Drug Screen. Data for the CLN2oe strain (AID 163);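 further: 0% = growth of vehicle-only control cultures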; conditions: S. cerevisiae CLN2oe strain, stronger effect = higher value
Procedure, shortened: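 Compounds are applied to yeast harbouring a defined cell-cycle control change; reduced growth compared with vehicle-treated controls gives the value.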

[10] = NCI Yeast Anticancer Drug Screen. Data for the cln2 rad14 strain (AID 165);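 further: 0% = growth equal to vehicle treated cultures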; conditions: S. cerevisiae cln2 rad14 strain, stronger effect = higher value
Procedure, shortened: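 Readout is yeast growth inhibition versus vehicle-treated controls, using a strain with cln2 and rad14 alterations exposed to compound.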

[11] = NCI Yeast Anticancer Drug Screen. Data for the bub3 strain (AID 167); conditions: S. cerevisiae bub3 mutant strain, stronger effect = higher value
Procedure, shortened: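 Whole-cell yeast assay. The mutant strain was incubated with compounds, and growth inhibition was determined by comparison with vehicle-treated cells.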

[12] = NCI Yeast Anticancer Drug Screen. Data for the wt2 strain (AID 169);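 further: 0% = growth of vehicle-treated yeast cultures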; conditions: S. cerevisiae wt2 strain growth inhibition, stronger effect = higher value
Procedure, shortened: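 Against vehicle-treated controls, the growth of yeast exposed to each compound was compared, and the inhibition was recorded.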

[13] = NCI Yeast Anticancer Drug Screen. Data for the mlh1 strain (AID 171);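 further: 0% = growth of vehicle-treated control cultures of the same strain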; conditions: S. cerevisiae mlh1 strain growth inhibition, stronger effect = higher value
Procedure, shortened: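 Measured: yeast growth. Reference: vehicle-treated controls. Organism: strain with a defined alteration affecting DNA damage repair or cell cycle control, treated with compound.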

[14] = NCI Yeast Anticancer Drug Screen. Data for the sgs1 strain (AID 173);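 further: 0% = growth of vehicle-only control cultures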; conditions: S. cerevisiae sgs1 mutant, stronger effect = higher value
Procedure, shortened: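 Each compound was added to cultures of the altered yeast strain. Growth was recorded, and inhibition was derived by comparison with vehicle controls.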

[15] = NCI Yeast Anticancer Drug Screen. Data for the mgt1 strain (AID 153); conditions: S. cerevisiae mgt1 mutant growth inhibition, stronger effect = higher value
Procedure, shortened: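 Vehicle-normalized growth inhibition is determined in mgt1 yeast, a strain selected for a defined alteration in DNA repair or cell cycle control.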

[16] = at 5.0 µM (retest, dose inferred, filed as 0.5)
[17] = at 50.0 µM (retest, dose inferred, filed as 5.0)

Measured: growth inhibition

Nc1ccc2c(c1)sc1ccccc12
active: [1]; at 50.0 µM 94.2% | [2]; at 100.0 µM 99%
inactive: [1]; [16] -122% | [1]; [17] 38% | [2]; at 1.2 µM 0% | [2]; at 3.7 µM 6% | [2]; at 11.0 µM 27% | [2]; at 33.0 µM 56%

[N-]=[N+]=NC(c1ccccc1)(c1ccccc1)c1ccccc1
active: [3]; at 100.0 µM 94% | [5]; [16] 100% | [5]; [17] 98% | [5]; at 50.0 µM 85% | [5]; at 100.0 µM 92% | [6]; [16] 99% | [6]; [17] 98% | [6]; at 50.0 µM 80.8% | [6]; at 100.0 µM 95% | [7]; at 100.0 µM 94% | [8]; [17] 84% | [8]; at 50.0 µM 87.7% | [9]; at 100.0 µM 78% | [10]; [17] 89% | [10]; at 50.0 µM 80.5% | [11]; [17] 79% | [11]; at 50.0 µM 87.8% | [11]; at 100.0 µM 86% | [12]; at 100.0 µM 89% | [13]; at 100.0 µM 91% | [14]; at 100.0 µM 87% | [1]; [16] 100% | [1]; [17] 99% | [1]; at 50.0 µM 84.1% | [2]; at 100.0 µM 87%
inactive: [3]; at 1.2 µM 8% | [3]; at 3.7 µM 6% | [3]; at 11.0 µM 9% | [3]; at 33.0 µM 29% | [4]; at 1.2 µM 9% | [4]; at 3.7 µM 15% | [4]; at 11.0 µM 11% | [4]; at 33.0 µM 21% | [4]; at 100.0 µM 28% | [5]; at 1.2 µM 14% | [5]; at 3.7 µM 22% | [5]; at 11.0 µM 6% | [5]; at 33.0 µM 40% | [6]; at 1.2 µM 12% | [6]; at 3.7 µM 11% | [6]; at 11.0 µM 13% | [6]; at 33.0 µM 32% | [7]; at 1.2 µM -9% | [7]; at 3.7 µM 1% | [7]; at 11.0 µM -4% | [7]; at 33.0 µM 24% | [8]; [16] -4% | [9]; at 1.2 µM 29% | [9]; at 3.7 µM 23% | [9]; at 11.0 µM 20% | [9]; at 33.0 µM 26% | [10]; [16] 17% | [11]; at 1.2 µM 3% | [11]; at 3.7 µM -17% | [11]; [16] 12% | [11]; at 11.0 µM -16% | [11]; at 33.0 µM 27% | [12]; at 1.2 µM -14% | [12]; at 3.7 µM -9% | [12]; at 11.0 µM -11% | [12]; at 33.0 µM 16% | [13]; at 1.2 µM 6% | [13]; at 3.7 µM 10% | [13]; at 11.0 µM 13% | [13]; at 33.0 µM 42% | [14]; at 1.2 µM 0% | [14]; at 3.7 µM -15% | [14]; at 11.0 µM -8% | [14]; at 33.0 µM 66% | [2]; at 1.2 µM 10% | [2]; at 3.7 µM 6% | [2]; at 11.0 µM 14% | [2]; at 33.0 µM 37%

Cn1ncc2cc3c(Nc4ccc(Cl)cc4)cccc3nc21
active: [5]; [17] 83% | [5]; at 100.0 µM 95%
inactive: [4]; at 1.2 µM 0% | [4]; at 3.7 µM 1% | [4]; at 11.0 µM 2% | [4]; at 33.0 µM 7% | [4]; at 100.0 µM 36% | [15]; at 1.2 µM -1% | [15]; at 3.7 µM 0% | [15]; at 11.0 µM -4% | [15]; at 33.0 µM -3% | [15]; at 100.0 µM 9% | [5]; at 1.2 µM 2% | [5]; at 3.7 µM 5% | [5]; [16] 25% | [5]; at 11.0 µM 10% | [5]; at 33.0 µM 42% | [5]; at 50.0 µM 59.9% | [6]; at 1.2 µM -5% | [6]; at 3.7 µM -7% | [6]; [16] 0% | [6]; at 11.0 µM -3% | [6]; at 33.0 µM -4% | [6]; [17] 5% | [6]; at 50.0 µM 8.6% | [6]; at 100.0 µM 6% | [7]; at 1.2 µM -2% | [7]; at 3.7 µM -2% | [7]; at 11.0 µM -3% | [7]; at 33.0 µM -3% | [7]; at 100.0 µM 29% | [8]; [16] -1% | [8]; [17] -2% | [8]; at 50.0 µM -10.4% | [9]; at 1.2 µM -5% | [9]; at 3.7 µM -4% | [9]; at 11.0 µM -5% | [9]; at 33.0 µM -3% | [9]; at 100.0 µM -6% | [10]; [16] -11% | [10]; [17] 1% | [10]; at 50.0 µM -6% | [11]; at 1.2 µM -3% | [11]; at 3.7 µM -5% | [11]; [16] -7% | [11]; at 11.0 µM -7% | [11]; at 33.0 µM -11% | [11]; [17] 1% | [11]; at 50.0 µM 44.6% | [11]; at 100.0 µM -7% | [12]; at 1.2 µM -1% | [12]; at 3.7 µM -2% | [12]; at 11.0 µM -2% | [12]; at 33.0 µM -2% | [12]; at 100.0 µM 20% | [13]; at 1.2 µM 0% | [13]; at 3.7 µM -4% | [13]; at 11.0 µM -2% | [13]; at 33.0 µM -2% | [13]; at 100.0 µM 26% | [14]; at 1.2 µM -2% | [14]; at 3.7 µM -2% | [14]; at 11.0 µM -3% | [14]; at 33.0 µM 0% | [14]; at 100.0 µM 42% | [1]; [16] -2% | [1]; [17] 7% | [1]; at 50.0 µM 2.05% | [2]; at 1.2 µM -2% | [2]; at 3.7 µM -4% | [2]; at 11.0 µM -3% | [2]; at 33.0 µM -2% | [2]; at 100.0 µM 52%
